Assay results reported in PubChem BioAssay AID1159580 (chemical genetic matrix, 2015).
“And” between values parts separate entries of the source, which are not always exact repeats. Equal values may be shown once. Screen size: about 5,500 compounds; about 2,000 (36%) were called active. Not shown: some 18% with an inconclusive outcome. Cut-off read from the data, not from the text of the source: active = normalized growth mostly below about 0.91 (no sharp cut-off); inconclusive = no clear call, values can overlap the other calls; inactive = mostly above about 0.92. The list shows a part of the results.

Assay: chemical genetic growth profiling, strain panel (AID 1159580);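 note: tested at 20 µM; growth read once vehicle control cultures reached saturation at 30 °C; 1 = growth at the plate median or of vehicle wells; lower values mean less growth of the strain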
Conditions: S. cerevisiae deletion strains, growth OD

Measured: normalized growth

CO[C@@]1(NC(=O)CSCC#N)C(=O)N2C(C(=O)O)=C(CSc3nnnn3C)CSC21 (stereo partly specified)
inactive: locus YAL013W, strain DEP1, active compounds read low 1.01 | locus YAL021C, strain ccr4, active compounds read low 0.941 | locus YAL026C, strain drs2, active compounds read low 0.985 | locus YAL030W, strain snc1, active compounds read low 0.988 | locus YBL061C, strain skt5, active compounds read low 0.985 | locus YBR009C, strain hhf1, active compounds read low 0.988 | locus YBR021W, strain FUR4, active compounds read low 1 | locus YBR023C, strain chs3, active compounds read low 0.994 | locus YBR171W, strain sec66, active compounds read low 0.997 | locus YBR229C, strain ROT2, active compounds read low 1.01 | locus YBR231C, strain swc5, active compounds read low 0.981 | locus YBR279W, strain paf1, active compounds read low 0.981 | locus YCL011C, strain gbp2, active compounds read low 0.993 | locus YCL016C, strain dcc1, active compounds read low 0.975 | locus YCL029C, strain bik1, active compounds read low 1.03 | locus YCL069W, strain vba3, active compounds read low 0.986 | locus YCR088W, strain abp1, active compounds read low 0.996 | locus YDL005C, strain med2, active compounds read low 0.909 | locus YDL035C, strain GPR1, active compounds read low 1.02 | locus YDL040C, strain nat1, active compounds read low 0.988 | locus YDL074C, strain BRE1, active compounds read low 1.03 | locus YDL101C, strain DUN1, active compounds read low 1.01 | locus YDL134C, strain PPH21, active compounds read low 1.01 | locus YDL185W, strain tfp1, active compounds read low 1.03 | locus YDL192W, strain arf1, active compounds read low 1.04 | locus YDR001C, strain nth1, active compounds read low 1 | locus YDR069C, strain doa4, active compounds read low 0.973 | locus YDR101C, strain arx1, active compounds read low 1.03 | locus YDR137W, strain rgp1, active compounds read low 0.948 | locus YDR150W, strain NUM1, active compounds read low 1.01 | locus YDR159W, strain sac3, active compounds read low 0.927 | locus YDR162C, strain NBP2, active compounds read low 1.04 | locus YDR195W, strain ref2 1 | locus YDR297W, strain sur2, active compounds read low 1 | locus YDR318W, strain mcm21, active compounds read low 1.03 | locus YDR334W, strain swr1, active compounds read low 1 | locus YDR335W, strain msn5, active compounds read low 0.99 | locus YDR388W, active compounds read low 1.02 | locus YDR392W, strain spt3, active compounds read low 0.878 | locus YDR502C, strain sam2, active compounds read low 1.03 | locus YEL003W, strain gim4, active compounds read low 1 | locus YEL037C, strain rad23, active compounds read low 1 | locus YEL061C, strain CIN8 (second series), active compounds read low 1.01 | locus YEL061C, strain CIN8, active compounds read low 1.01 | locus YER015W, strain faa2, active compounds read low 0.982 | locus YER016W, strain bim1, active compounds read low 0.968 | locus YER110C, active compounds read low 1.04 | locus YER111C, strain swi4, active compounds read low 0.982 | locus YER155C, strain BEM2 (second series), active compounds read low 0.968 | locus YER155C, strain BEM2, active compounds read low 1.01 | locus YER167W, strain BCK2, active compounds read low 1.02 | locus YFR010W, strain ubp6, active compounds read low 1 | locus YGL078C, strain dbp3, active compounds read low 1.03 | locus YGL086W, strain mad1, active compounds read low 1.02 | locus YGL167C, strain pmr1, active compounds read low 0.984 | locus YGL173C, strain kem1, active compounds read low 0.97 | locus YGL227W, strain vid30, active compounds read low 1.01 | locus YGL240W, strain doc1, active compounds read low 0.959 | locus YGL248W, strain PDE1, active compounds read low 1.01 | locus YGL253W, strain hxk2, active compounds read low 0.998 | locus YGR078C, strain PAC10, active compounds read low 1.01 | locus YGR135W, strain pre9, active compounds read low 1.01 | locus YGR229C, strain SMI1, active compounds read low 1.02 | locus YGR252W, strain gcn5, active compounds read low 1.07 | locus YHR013C, strain ard1, active compounds read low 0.964 | locus YHR027C, strain rpn1, active compounds read low 0.98 | locus YHR030C, strain SLT2, active compounds read low 1.01 and 0.983 | locus YHR079C, strain IRE1 (second series), active compounds read low 1.02 | locus YHR079C, strain IRE1, active compounds read low 0.986 | locus YHR094C, strain hxt1, active compounds read low 1.03 | locus YHR129C, strain ARP1, active compounds read low 1.01 | locus YHR142W, strain chs7, active compounds read low 1.01 | locus YHR200W, strain rpn10, active compounds read low 1.04 | locus YIL066C, strain RNR3, active compounds read low 1.03 | locus YIL073C, strain SPO22, active compounds read low 1.13 | locus YIL125W, strain kgd1, active compounds read low 1.03 | locus YIR030C, strain dcg1, active compounds read low 1.03 | locus YJL092W, strain hpr5, active compounds read low 1 | locus YJL095W, strain BCK1 (second series), active compounds read low 0.979 | locus YJL095W, strain BCK1, active compounds read low 1.01 and 0.98 | locus YJL115W, strain asf1, active compounds read low 0.984 | locus YJL129C, strain trk1, active compounds read low 0.99 | locus YJL134W, strain LCB3, active compounds read low 1 | locus YJL154C, strain vps35, active compounds read low 1 | locus YJL164C, strain tpk1, active compounds read low 0.973 | locus YJL166W, strain qcr8, active compounds read low 0.978 | locus YJL168C, strain set2, active compounds read low 1.04 | locus YJL187C, strain SWE1 (second series), active compounds read low 1.01 | locus YJL187C, strain SWE1, active compounds read low 0.985 | locus YJR043C, strain POL32, active compounds read low 1.01 | locus YJR066W, strain TOR1, active compounds read low 0.942
